In experiment [1] the target is Albumin (Bos taurus) (UniProt P02769). Description: bovine serum albumin binders on microarray, profiling panel, artefact control for SMM control protein annotation, biochemical, small-molecule microarray, Alexa647 label, 635/667 nm fluorescence (AID 1118).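 Note: score merges 667 nm emission intensity and signal-to-noise per printed compound spot.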 The conditions noted are these: BSA-A647 binding, fluorescence 635 nm, higher = more signal.
A short description of experiment [2]: small-molecule microarray binders of probe aXIP, primary screen, biochemical, NeuroSMM set, 635/667 nm fluorescence (AID 1119).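 Note: probe is the protein aXip251-270 applied at 1 µg/mL to compound-printed slides; binding of probe to printed compounds measured as 667 nm fluorescence plus signal to noise.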 The conditions noted are these: higher = more signal, called active from +8 up or from −8 down.
Experiment [3] in a line: small-molecule binders of probe aNOTCH3, primary screen, biochemical, small-molecule microarray, 635/667 nm fluorescence (AID 1120).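 Note: probe is a biotin-tagged antibody raised against NOTCH3 rather than NOTCH3 protein; score merges spot fluorescence near 667 nm with spot signal to noise.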 The conditions noted are these: higher = more signal.
The nature of experiment [4]: small-molecule binders of probe aNOTCH2, primary screen, biochemical, small-molecule microarray, 635/667 nm fluorescence (AID 1121).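 Note: score merges feature fluorescence read at 667 nm with its signal to noise.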 The note with it: higher = more signal.
Experiment [5] has as its target Carbonic anhydrase 2 (Homo sapiens) (UniProt P00918). Description: CAII small-molecule binders, profiling panel, biochemical, small-molecule microarray, Alexa647-labelled CAII (AID 1122). The conditions noted are these: CAII-A647 binding fluorescence, higher = more signal.
Experiment [6] in a line: COS7 lysate on small-molecule microarray, probe aHis, 635 nm (AID 1123).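 Note: z-score combines 667nm fluorescence intensity with signal-to-noise per printed compound spot.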 The note with it: COS7 cell lysate, fluorescence, higher = more signal.
Experiment [7] can be described thus: compound binding in COS7 lysate, probe aLAP1, primary screen, cell lysate, small-molecule microarray (AID 1124).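 Note: lysate comes from COS7 cells expressing LAP1 and is applied at 0.3 µg/mL; score merges spot fluorescence near 667 nm with signal-to-noise over triplicate slides.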 The note with it: probe aLAP1, fluorescence, higher = more signal.
In experiment [8] the test system is Sam68 (KHDRBS1). Description: Sam68 small-molecule binders, primary screen, biochemical, small-molecule microarray, 635 nm fluorescence (AID 1125).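 Note: score merges 667 nm channel intensity with signal to noise over triplicate slides.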 The conditions noted are these: small-molecule microarray binding, higher = more signal.
In experiment [9] the test system is Chordin-like protein 2 (CHRDL2). Description: CHRDL2 small-molecule binders, primary screen, biochemical, small-molecule microarray, 635 nm fluorescence (AID 1126).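 Note: printed compound slides probed with Chrdl2 protein at 4 µg/mL for 1 h at 4 C; score merges 667 nm emission intensity with signal to noise over three replicate slides.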 The conditions noted are these: small-molecule microarray binding, fluorescence 635 nm; higher = more signal.
Experiment [10] concerns the target Concanavalin-A (Canavalia ensiformis) (UniProt P02866). The experiment can be described thus: ConA small-molecule binders, primary screen, artefact control for SMM control protein annotation, biochemical, small-molecule microarray, Alexa647 label, 635 nm (AID 1127).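 Note: z combines 667 nm emission intensity with signal-to-noise across three replicate slides.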 The conditions noted are these: ConA-A647 binding fluorescence, higher = more signal.
Experiment [11] is described as follows: anti-His antibody binders, primary screen, artefact control for SMM control protein annotation, biochemical, small-molecule microarray, 635 nm fluorescence (AID 1128).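 Note: score merges feature fluorescence with signal-to-noise for each printed compound spot.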 The conditions noted are these: anti-His Alexa647 antibody binding, higher = more signal.
In experiment [12] the test system is Human papillomavirus type 1a E7 protein (residues 1-88). The experiment can be described thus: HPV1a E7 small-molecule binders, primary screen, biochemical, small-molecule microarray, residues 1-88, 635 nm (AID 1129). The conditions noted are these: small-molecule microarray binding, fluorescence 635 nm; higher = more signal.
In experiment [13] the target is Focal adhesion kinase 1 (Homo sapiens) (UniProt Q05397). Description: small-molecule microarray binders of FAK, primary screen, biochemical, 635/667 nm fluorescence, BSA, DTT (AID 1130).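 Note: composite of spot emission at 667 nm and signal to noise over triplicate slides.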 The note with it: PTK2 binding, 635 nm fluorescence, higher = more signal.
Experiment [14] relates to Fibrinogen (Alexa647-labelled). Description: fibrinogen binders on compound microarrays, profiling panel, artefact control for SMM control-protein annotation, biochemical, small-molecule microarray, 635/667 nm fluorescence (AID 1131).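 Note: z-score merges 667 nm fluorescence with per-spot signal-to-noise over triplicate slides.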 The note with it: fibrinogen-A647 binding fluorescence, higher = more signal.
Experiment [15] addresses Follistatin (Homo sapiens) (UniProt P19883). The experiment can be described thus: follistatin binders on small-molecule microarrays, primary screen, biochemical, small-molecule microarray, 635/667 nm fluorescence (AID 1132). The note with it: FST binding, 635 nm fluorescence, higher = more signal.
For experiment [16], the target named is Fibroblast growth factor 2 (Homo sapiens) (UniProt P09038). Description: FGF2 binders on small-molecule microarrays, primary screen, biochemical, small-molecule microarray, 635/667 nm fluorescence (AID 1133). The conditions noted are these: small-molecule microarray binding, FGF2, fluorescence 635/667; higher = more signal.
The nature of experiment [17]: mitochondrial membrane potential change in A549 cells, profiling panel, cell-based, JC-1 fluorescence, basal, 24 h, 100 nL (AID 1138).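 Note: A549 lung adenocarcinoma cells under basal conditions with no added stimulus; test concentration not given here.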 The note with it: higher = more signal.
For experiment [18], the system named is Lefty1. Description: Lefty1 binders on small-molecule microarrays, primary screen, biochemical, small-molecule microarray, 635/667 nm fluorescence (AID 1139). The note with it: small-molecule microarray binding, fluorescence 635/667; higher = more signal.
Experiment [19] concerns wheat germ agglutinin (Triticum aestivum), Alexa647-labelled. The experiment can be described thus: wheat germ agglutinin binders on compound microarrays, profiling panel, artefact control for SMM control-protein annotation, biochemical, small-molecule microarray, 635/667 nm fluorescence (AID 1140).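 Note: score merges 667 nm feature emission with signal to noise over triplicate slides.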 The conditions noted are these: WGA-A647 binding, 635 nm fluorescence, higher = more signal.

Experiment [20] has as its target Luciferin 4-monooxygenase (Photinus pyralis) (UniProt P08659). The experiment can be described thus: firefly luciferase enzyme inhibitors, primary screen, biochemical, luminescence, purified enzyme, 2006 set (AID 1141).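 Note: cell-free assay with purified firefly luciferase at 100 ng per well in PBS; test concentration not given here.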 The note with it: SteadyGlo luminescence, 30 min, higher = more signal, called active from +8 up or from −8 down.

The source of these data is PubChem BioAssay.

Activity calls are given as the source filed them.

Chain of Concanavalin-A (Canavalia ensiformis) (P02866 whole entry, looked up): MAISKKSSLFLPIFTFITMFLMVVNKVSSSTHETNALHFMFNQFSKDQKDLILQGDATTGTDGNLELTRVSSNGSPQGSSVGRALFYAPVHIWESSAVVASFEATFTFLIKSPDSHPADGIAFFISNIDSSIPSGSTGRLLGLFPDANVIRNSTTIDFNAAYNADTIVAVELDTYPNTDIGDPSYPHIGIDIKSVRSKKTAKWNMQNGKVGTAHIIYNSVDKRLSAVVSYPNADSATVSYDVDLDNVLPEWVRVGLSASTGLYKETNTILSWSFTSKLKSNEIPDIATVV
Chain of Follistatin (Homo sapiens) (P19883 whole entry, looked up): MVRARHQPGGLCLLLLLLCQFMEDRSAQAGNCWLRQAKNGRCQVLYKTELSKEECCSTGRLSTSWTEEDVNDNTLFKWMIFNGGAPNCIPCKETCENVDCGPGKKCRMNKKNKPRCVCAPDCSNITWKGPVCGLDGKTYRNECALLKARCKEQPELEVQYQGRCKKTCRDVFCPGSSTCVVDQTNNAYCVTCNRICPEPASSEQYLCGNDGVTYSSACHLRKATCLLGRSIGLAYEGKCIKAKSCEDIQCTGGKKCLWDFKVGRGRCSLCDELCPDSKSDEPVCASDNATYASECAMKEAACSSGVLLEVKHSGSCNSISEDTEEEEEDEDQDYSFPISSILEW
Chain of Focal adhesion kinase 1 (Homo sapiens) (Q05397 whole entry, looked up): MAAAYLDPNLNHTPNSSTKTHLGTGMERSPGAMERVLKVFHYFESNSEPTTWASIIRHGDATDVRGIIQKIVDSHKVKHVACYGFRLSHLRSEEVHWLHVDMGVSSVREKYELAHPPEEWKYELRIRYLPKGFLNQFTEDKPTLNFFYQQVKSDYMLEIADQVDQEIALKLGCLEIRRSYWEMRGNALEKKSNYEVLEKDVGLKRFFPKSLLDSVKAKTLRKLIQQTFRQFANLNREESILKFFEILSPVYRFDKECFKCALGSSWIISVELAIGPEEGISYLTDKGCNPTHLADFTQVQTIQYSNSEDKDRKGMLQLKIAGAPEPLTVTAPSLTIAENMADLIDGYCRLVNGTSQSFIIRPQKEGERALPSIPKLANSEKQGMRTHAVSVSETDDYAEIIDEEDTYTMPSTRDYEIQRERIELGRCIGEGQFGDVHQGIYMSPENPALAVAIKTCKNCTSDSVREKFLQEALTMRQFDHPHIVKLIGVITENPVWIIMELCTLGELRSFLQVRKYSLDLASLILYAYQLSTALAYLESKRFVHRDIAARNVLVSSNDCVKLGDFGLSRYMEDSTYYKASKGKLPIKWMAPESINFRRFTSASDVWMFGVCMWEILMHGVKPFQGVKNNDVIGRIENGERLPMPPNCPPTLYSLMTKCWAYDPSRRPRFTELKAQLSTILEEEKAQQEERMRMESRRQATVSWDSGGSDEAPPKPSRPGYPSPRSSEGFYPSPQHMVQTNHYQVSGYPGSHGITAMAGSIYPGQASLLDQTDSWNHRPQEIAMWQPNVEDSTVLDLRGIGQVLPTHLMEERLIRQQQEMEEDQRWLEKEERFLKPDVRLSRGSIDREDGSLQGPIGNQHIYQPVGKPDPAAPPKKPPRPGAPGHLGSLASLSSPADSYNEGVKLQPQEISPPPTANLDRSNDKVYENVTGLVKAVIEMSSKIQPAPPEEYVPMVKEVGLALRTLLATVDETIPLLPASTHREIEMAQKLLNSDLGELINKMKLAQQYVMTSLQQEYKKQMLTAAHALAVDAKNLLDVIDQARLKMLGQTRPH
Chain of Fibroblast growth factor 2 (Homo sapiens) (P09038 whole entry, looked up): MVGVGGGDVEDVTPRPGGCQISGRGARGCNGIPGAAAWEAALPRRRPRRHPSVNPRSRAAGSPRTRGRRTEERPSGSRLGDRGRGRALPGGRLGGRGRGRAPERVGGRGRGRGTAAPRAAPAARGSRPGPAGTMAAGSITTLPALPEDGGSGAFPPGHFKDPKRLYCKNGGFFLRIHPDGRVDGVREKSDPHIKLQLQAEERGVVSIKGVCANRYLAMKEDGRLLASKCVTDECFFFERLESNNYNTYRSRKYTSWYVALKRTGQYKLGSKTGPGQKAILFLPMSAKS
Chain of Albumin (Bos taurus) (P02769 whole entry, looked up): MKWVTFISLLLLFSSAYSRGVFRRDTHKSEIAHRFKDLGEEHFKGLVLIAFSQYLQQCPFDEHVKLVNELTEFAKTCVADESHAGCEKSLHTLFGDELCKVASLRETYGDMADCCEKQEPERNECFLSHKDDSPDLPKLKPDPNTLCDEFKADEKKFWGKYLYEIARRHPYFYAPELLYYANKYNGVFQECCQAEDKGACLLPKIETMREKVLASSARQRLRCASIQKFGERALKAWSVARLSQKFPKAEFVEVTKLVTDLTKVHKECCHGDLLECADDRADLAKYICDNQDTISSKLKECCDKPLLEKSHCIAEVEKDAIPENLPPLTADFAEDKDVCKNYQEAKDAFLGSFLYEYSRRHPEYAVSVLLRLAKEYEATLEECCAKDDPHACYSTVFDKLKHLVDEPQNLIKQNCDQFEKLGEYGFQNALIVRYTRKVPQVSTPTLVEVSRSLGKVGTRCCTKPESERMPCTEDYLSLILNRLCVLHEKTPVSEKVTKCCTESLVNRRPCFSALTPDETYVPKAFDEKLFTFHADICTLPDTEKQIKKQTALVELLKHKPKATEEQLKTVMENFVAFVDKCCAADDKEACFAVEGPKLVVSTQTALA
Chain of Luciferin 4-monooxygenase (Photinus pyralis) (P08659 whole entry, looked up): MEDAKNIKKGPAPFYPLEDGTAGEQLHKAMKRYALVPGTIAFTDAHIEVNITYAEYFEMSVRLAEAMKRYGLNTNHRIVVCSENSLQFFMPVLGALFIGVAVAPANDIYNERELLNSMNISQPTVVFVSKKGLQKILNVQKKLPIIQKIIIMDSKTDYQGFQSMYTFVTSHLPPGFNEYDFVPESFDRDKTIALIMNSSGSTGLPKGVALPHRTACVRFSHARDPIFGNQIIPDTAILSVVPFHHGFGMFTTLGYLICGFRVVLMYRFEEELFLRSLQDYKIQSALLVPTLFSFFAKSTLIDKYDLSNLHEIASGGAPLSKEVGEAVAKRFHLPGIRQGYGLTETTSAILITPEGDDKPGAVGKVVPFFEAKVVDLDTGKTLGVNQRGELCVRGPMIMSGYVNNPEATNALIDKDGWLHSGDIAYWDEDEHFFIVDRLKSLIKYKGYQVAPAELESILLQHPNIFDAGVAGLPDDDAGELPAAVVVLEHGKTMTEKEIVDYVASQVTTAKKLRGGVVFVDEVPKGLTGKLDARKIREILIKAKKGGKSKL

Take `CCOC(=O)C[C@H]1[C@H](OC(=O)c2ccc(C(=O)c3ccccc3)cc2)[C@@H](NC(=O)CC(C)C)c2cc(OCCCO)ccc2N1C(=O)c1ccccc1`: the composite z-score in experiment [1] is 0.415; in experiment [3], 0.104; in experiment [4], -0.0357; in [5] it was 0.351; in experiment [6], 1.01; in experiment [7] it was -0.0609. The composite z-score in experiment [8] stood at 1.3; in experiment [9], 0.262; in experiment [10], 1.05; in experiment [11], 0.152; in experiment [12] it was 1.11; in experiment [13] it was 0.188. The composite z-score was 0.965 in [14]; 0.839 in experiment [15]; 0.609 in experiment [16]; 1.26 in experiment [18]; 0.227 in [19]. The composite Z-score in experiment [2] was -0.24 (inactive). Further, the z-score in [17] was 1.63; in [20], -0.675 (inactive).

For the compound `O=C1C[C@]2(c3ccc([N+](=O)[O-])cc3)C(=O)N(C3CC3)c3cc(CO)ccc3[C@H]2N1CC12CC3CC(CC(C3)C1)C2`, the composite z-score in experiment [1] was 0.393; in experiment [3], -0.213; in experiment [4], -0.0357; in experiment [5] it was 0.76; in [6] it was 0.422; in experiment [7], 0.401. Further, the composite z-score is -0.183 in experiment [8]; -0.201 in [9]; 0.176 in experiment [10]; -0.496 in experiment [11]; -0.336 in experiment [12]; -0.421 in [13]. Besides, the composite z-score in experiment [14] is -0.168; in [15], -0.579; in experiment [16], -0.364; in experiment [18] it was -1.5; in experiment [19], -0.456. Further, the composite Z-score in [2] was -0.571 (inactive). For the same compound, the z-score was -1.17 in experiment [17] and -0.124 (inactive) in [20].

Take `C=CCNC(=O)[C@@H]1[C@H]2C(=O)O[C@H](c3ccccc3)[C@H](c3ccccc3)N2[C@H](c2ccc(O)cc2)[C@@]12C(=O)N(C(=O)OCCOC)c1ccc(C#CC3=CCCCC3)cc12`: the composite z-score in experiment [1] was 0.179; in [3], 0.138; in experiment [4], -0.14; in experiment [5], 0.32; in [6], 1.57; in experiment [7], 0.354. In addition, the composite z-score in [8] came to 1.28; in [9] it was 0.673; in experiment [10], 0.737; in experiment [11], 1.11; in experiment [12], 1.19; in experiment [13], 0.664. For the same compound, the composite z-score in experiment [14] stood at 0.708; in experiment [15] it was 1.27; in [16], 1.54; in [18] it was 0.701; in experiment [19], 0.729. Further, the composite Z-score in experiment [2] was 0.683 (inactive). In addition, the values for the z-score in experiment [17] and in experiment [20] were -0.22 and -0.959 (inactive), respectively.

Take `CCCC=C(CCC)[C@@H](NP(=O)(c1ccccc1)c1ccccc1)c1ccc(-c2ccccc2)cc1`: the composite z-score in [1] stood at 0.91; in experiment [3] it was 0.36; in [4], 0.0117; in [5], 0.561; in experiment [6], 2.52; in experiment [7] it was 0.272. For the same compound, the composite z-score in experiment [8] was 1.34; in experiment [9], -0.465; in experiment [10], 1.09; in [11] it was 0.809; in experiment [12] it was 1.21; in [13], 0.332. Further, the composite z-score in experiment [14] is 0.997; in experiment [15] it was 1.11; in experiment [16], -0.0567; in experiment [18], 0.38; in [19], 1.25. The composite Z-score in experiment [2] is 0.439 (inactive). The z-score in experiment [17] was -2.3; in [20] it was 2.64 (inactive).

For the compound `COc1ccc([Si](C)(C)[C@@H]2[C@@H](CCO)O[C@]3(C(=O)N(Cc4cccc(NC(=O)[C@H](C)O)c4)c4ccccc43)[C@H]2C)cc1`, the composite z-score in [1] is 0.6; in experiment [3], -0.147; in [4] it was -0.0984; in experiment [5], 0.51; in experiment [6] it was 1.61; in experiment [7] it was 0.523. Further, the composite z-score in experiment [8] was 1.31; in [9], -0.083; in [10] it was 1.01; in experiment [11], 1.76; in experiment [12], 1.2; in experiment [13], 0.642. Further, the composite z-score in [14] amounted to 0.694; in experiment [15], 0.393; in [16], 0.957; in experiment [18], 0.486; in experiment [19], 0.743. Further, the composite Z-score in experiment [2] was 0.234 (inactive). Moreover, the z-score in experiment [17] is -1.52; in experiment [20], -0.355 (inactive).

As to `COc1ccc([Si](C)(C)[C@@H]2[C@@H](CC(=O)N(CCO)Cc3ccccc3)O[C@]3(C(=O)N(Cc4cccc(N5CCCCC5=O)c4)c4ccccc43)[C@H]2C)cc1`, the composite z-score in experiment [1] is 0.11; in experiment [3] it was -0.22; in experiment [4], -0.131; in experiment [5] it was 0.52; in [6], 1.86; in experiment [7] it was -0.104. Further, the composite z-score in [8] is 0.646; in experiment [9] it was 0.905; in [10] it was 1.03; in experiment [11] it was 0.112; in experiment [12], 0.869; in [13], 0.518. Besides, the composite z-score in [14] is -0.451; in [15], 1.15; in experiment [16], 0.361; in experiment [18], 1.46; in experiment [19] it was 0.349. Moreover, the composite Z-score in experiment [2] is 0.42 (inactive). The z-score in [17] was -0.171; in experiment [20], 0.151 (inactive).
